Compound activity: PubChem BioAssay, The Scripps Research Institute Molecular Screening Center
PAFAH2 FP inh = PAFAH2 (human) inhibition; recombinant PAFAH2, FP-rhodamine activity probe, fluorescence polarization; inhibition, % at 3.39 µM; actives 0.99% (n = 340,000); AID 492956;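 active means inhibition above the mean over all tested compounds plus 3 SD, cut at about 30% in these data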;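 further: inhibitors block probe labeling of enzyme so polarization drops; 0% = enzyme with DMSO and 100% = wells lacking PAFAH2 protein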
PAFAH1B3 FP inh = PAFAH1B3 (human) inhibition; AID 492972; inhibition, % at 3.39 µM; actives 0.28% (n = 340,000); Q15102; recombinant PAFAH1B3, FP-rhodamine probe, fluorescence polarization;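 active means inhibition above the screen-wide average of all tested compounds plus 3 SD, cut at about 25% in these data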;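 further: 0% = enzyme with DMSO only and 100% = wells lacking PAFAH1B3 protein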
CTSL1 counter = cathepsin L1 inhibition, PFM18AAP counter-screen | recombinant F. hepatica cathepsin L1, Z-Leu-Arg-MCA fluorescence | actives 0.49% (n = 300,000) | inhibition, % at 5.96 µM | AID 1906;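 active means inhibition above the mean of all tested compounds plus 3 SD, set per screening campaign, cut at about 17% in these data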;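 further: 0% = plate median of test compound wells and 100% = 1 µM Z-Phe-Ala-diazomethylketone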
pPAFAH inh = pPAFAH (human) enzyme inhibition | Q13093 | recombinant pPAFAH, FP-rhodamine probe fluorescence polarization | inhibition, % at 3.39 µM | actives 1.5% (n = 330,000);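 active means inhibition above the mean inhibition across the screen plus 3 SD, cut at about 25% in these data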;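 further: inhibitors block binding of the rhodamine activity-based probe so polarization drops; 0% = enzyme with DMSO and 100% = wells lacking pPAFAH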
PP5 inh = blocks human protein phosphatase 5 activity; purified PP5c, OMFP substrate fluorescence; inhibition, % at 6.7 µM; P53041; actives 0.18% (n = 320,000);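 active means inhibition above the campaign's mean inhibition across all tested compounds plus 3 SD, cut at about 9.5% in these data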;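 further: 0% = DMSO only and 100% = 100 µM cantharidin control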
PAFAH1B2 FP inh = inhibitors of human PAFAH1B2; P68402; recombinant PAFAH1B2, FP-rhodamine activity probe, fluorescence polarization; inhibition, % at 3.39 µM; actives 1.2% (n = 340,000);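 active means inhibition above the mean of all tested compounds plus 3 SD, cut at about 24% in these data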;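 further: 0% = enzyme with DMSO and 100% = wells lacking PAFAH1B2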
Target sequence (P68402 whole entry, looked up): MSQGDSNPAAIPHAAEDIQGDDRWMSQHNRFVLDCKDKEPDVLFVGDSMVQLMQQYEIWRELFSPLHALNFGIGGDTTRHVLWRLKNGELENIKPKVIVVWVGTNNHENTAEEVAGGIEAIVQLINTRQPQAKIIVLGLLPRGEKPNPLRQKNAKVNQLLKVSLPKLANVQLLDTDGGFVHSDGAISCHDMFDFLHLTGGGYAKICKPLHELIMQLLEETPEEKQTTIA
PP5 inh confirm = confirmation of human PP5 phosphatase inhibitors. inhibition, % at 6.7 µM. Purified PP5, fluorogenic phosphatase substrate, fluorescence. AID 2331. shares compounds with PP5 inh. actives 22% (n = 460); in the data active means inhibition above about 9.5%
PP1 counter 3x = counter-screen for PP5 inhibitors: human PP1 phosphatase inhibition | shares compounds with PP5 inh | PP1 enzyme, fluorescent phosphatase substrate | inhibition, % at 6.7 µM | actives 4% (n = 460) | AID 2355; in the data active means inhibition above about 16%
Target sequence (P62136 whole entry, looked up): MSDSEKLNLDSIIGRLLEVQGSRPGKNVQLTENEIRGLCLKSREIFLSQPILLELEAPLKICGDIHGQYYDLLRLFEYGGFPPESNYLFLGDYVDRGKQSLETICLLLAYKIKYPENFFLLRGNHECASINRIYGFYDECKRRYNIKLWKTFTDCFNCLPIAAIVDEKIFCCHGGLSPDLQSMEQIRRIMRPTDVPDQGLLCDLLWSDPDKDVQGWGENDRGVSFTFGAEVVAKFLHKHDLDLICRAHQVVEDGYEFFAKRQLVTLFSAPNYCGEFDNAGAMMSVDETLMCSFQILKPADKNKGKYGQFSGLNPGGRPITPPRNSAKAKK
Active calls of the source: *; · = no result shown. Compounds with a hit are over-represented: about 3% of the library has one in this group of screens.

SMILES	PAFAH2 FP inh	PAFAH1B3 FP inh	CTSL1 counter	pPAFAH inh	PP5 inh	PAFAH1B2 FP inh	PP5 inh confirm	PP1 counter 3x
Cc1ccc(COC(=O)CN2C(=O)NC3(CCCCC3C)C2=O)cc1 (configuration not stated)	-6.2	7.6	·	·	·	-0.5	·	·
O=C(Cn1c(NCCO)nc2ccccc21)c1ccco1	1.0	-4.5	-1.7	5.7	10.2*	6.6	-5.4	-4.5
NC(=O)c1cccc(-c2cc(Nc3ccc(OC(F)(F)F)cc3)ncn2)c1	-41.3	-15.9	0.1	-3.2	10.1*	1.8	6.0	8.7
CN(C)C(=O)Cn1c(SCC(=O)NC2CCCCC2)nc2ccccc21	0.8	-0.1	-4.0	0.6	10.0*	-1.2	-0.9	-2.0
COc1ccc(C2C3=C(CC(C)(C)CC3=O)Oc3ncn(Cc4ccccc4)c(=N)c32)cc1 (configuration not stated)	4.4	3.7	0.8	3.9	10.9*	6.7	-2.6	-3.2
CCN(CC)c1nc(C#N)nc(N(CC)CC)n1	-1.5	4.3	·	·	·	4.8	·	·
Cc1ccc(NC(=O)COC(=O)CNC(=O)c2ccc(C)s2)cc1	6.4	4.4	-18.4	-8.0	-2.6	4.9	·	·
CC(=O)C1(O)C(C)CC2C3CC(F)C4(O)CC(O)CCC4(C)C3CCC21C (configuration not stated)	-1.4	9.7	·	·	·	5.6	·	·
CCN(CC)S(=O)(=O)c1cc(C(=O)Nc2nncs2)c(Cl)cc1Cl	12.6	5.6	-4.0	3.5	11.1*	6.0	-2.3	-1.4
CC(C)(C)C(=O)COC(=O)c1ccc(O)cc1	-1.2	3.7	0.5	-5.7	-0.6	5.1	·	·
CCOC(=O)CNC(=O)c1cc(C)oc1C	·	·	2.2	8.3	14.2*	·	-0.2	-1.3
CC1(NC(=O)CSc2nnc(-c3c[nH]c4ccccc34)n2C2CC2)CCS(=O)(=O)C1 (configuration not stated)	-3.8	4.1	·	-2.9	-0.6	4.5	·	·
Cc1cc(C)cc(OCC(=O)OCC(=O)Nc2ccc(Cl)cn2)c1	-1.4	-5.2	-15.7	17.0	3.5	-2.4	·	·
O=C(CN1C(=O)c2ccccc2C1=O)Nc1cccc(S(=O)(=O)Nc2ccccc2Cl)c1	0.2	5.7	0.0	6.3	11.7*	0.3	-0.8	1.2
COc1ccc(OC)c(C2=Nn3c(nnc3-c3cccc(OC(C)C)c3)SC2)c1	-3.5	4.0	3.7	2.4	12.4*	5.5	0.5	-0.1
CCN(CC)c1ccc(C(=O)NC(=S)Nc2cc(S(=O)(=O)N3CCOCC3)ccc2-n2cncn2)cc1	-11.0	-2.4	4.9	6.5	17.6*	-2.5	-4.4	3.3
COc1ccc(C2=Nn3c(nnc3-c3ccncc3)SC2)cc1	-2.0	-1.6	2.0	-2.1	11.5*	3.2	-2.7	-3.2
COc1ccc(Oc2ccc3c(C(F)(F)F)cc(C(F)(F)F)nc3n2)cc1	-4.9	-1.8	-0.2	3.2	15.6*	1.0	3.0	1.5
CSC1=NSC2=NC(=O)/C(=C\c3coc4ccccc4c3=O)C(=N)N12	25.7	1.8	2.0	4.2	-5.9	9.6	·	·
CCC1=NN2C(=N)/C(=C/c3cc(C)n(Cc4ccccc4)c3C)C(=O)N=C2S1	-5.6	1.3	3.2	17.7	2.2	14.9	·	·
O=C1C=CC(O)(c2cc(=O)c3c(O)cc(O)cc3o2)C=C1	-2.4	0.4	-0.1	12.0	1.4	2.9	·	·
CO/N=C(\CCC(=O)O)c1cccs1	-6.4	1.1	-1.2	1.0	9.7*	1.2	-6.2	-4.0
CC1(NC(=O)CCc2nc3sc4c(c3c(=O)[nH]2)CCCC4)CCS(=O)(=O)C1 (configuration not stated)	17.8	4.7	-5.6	19.8	10.3*	-0.8	-4.0	-2.1
O=C(CCCCn1cnc2c(=S)nc[nH]c21)Nc1ccc(C(=O)O)c(O)c1	-3.7	6.3	·	·	·	3.3	·	·
CCCc1ccc(Oc2cn[nH]c2-c2ccc(O)cc2O)cc1	7.4	3.8	2.1	10.7	10.0*	0.5	4.2	6.6
SMILES	PAFAH2 FP inh	PAFAH1B3 FP inh	CTSL1 counter	pPAFAH inh	PP5 inh	PAFAH1B2 FP inh	PP5 inh confirm	PP1 counter 3x
NNC(=O)c1cc(-c2cccs2)nc2ccccc12	-0.1	3.0	2.1	0.8	14.9*	-4.8	-2.8	-1.9
Cc1ccc(OCCn2cc(/C=N/NC(=O)c3ccncc3)c3ccccc32)cc1	-15.7	19.9	1.3	23.3	9.9*	5.4	0.9	2.9
Nc1ccc(-c2nc3ccc([N+](=O)[O-])cc3[nH]2)cc1	-3.7	2.9	1.5	8.7	11.8*	3.0	-5.3	-3.6
Cc1[nH]n(-c2ccccc2)c(=O)c1C(C[N+](=O)[O-])c1ccc(F)cc1 (configuration not stated)	-0.3	-9.4	-1.8	3.8	12.6*	8.9	-0.9	-2.9
Cc1nc(-c2ccccc2)cc(=O)[nH]1	10.3	15.5	1.5	1.3	2.4	2.1	·	·
COc1cc(/C=C2/C(=O)N(c3ccc([N+](=O)[O-])cc3)N=C2N2CCOCC2)ccc1O	-1.1	6.7	3.4	1.6	16.0*	-1.2	2.0	-2.3
CN1CCN(CC(=O)NN(Cc2ccccc2)c2ccccc2)CC1	8.1	5.3	-0.5	1.1	11.7*	5.6	1.6	-3.9
CCOC(=O)C1(Cc2cccc(Cl)c2)CCCN(C(=O)C(C)(C)C)C1 (configuration not stated)	-4.7	4.9	-3.1	-6.7	2.6	-3.3	·	·
O=C1c2ccccc2C(=O)c2c1cccc2-n1nnc2ccccc21	3.9	2.1	-0.9	1.4	0.0	3.5	·	·
O=C(CCNC(=O)c1ccc([N+](=O)[O-])cc1)NC1CCCCCC1	5.4	-0.1	·	2.9	0.1	3.0	·	·
Cc1cc(C(=O)NCC(=O)O)c(C)o1	1.6	-2.3	3.7	-3.0	-0.9	-5.4	·	·
COCCn1c(N)c(N(Cc2ccccc2)C(=O)CSCC(=O)Nc2ccc(OC)cc2)c(=O)[nH]c1=O	-1.0	13.4	1.5	-0.8	-0.5	3.8	·	·
O=C(CSc1nnc(-c2c[nH]c3ccccc23)o1)NCC1CCCO1 (configuration not stated)	-0.9	-0.3	·	0.3	2.8	5.2	·	·
COc1ccc(C(=O)NNC(=O)CCc2ccccc2OC)cc1	0.0	10.6	4.3	-0.2	16.0*	3.6	-3.8	-3.4
O=C(CSc1nnc(-c2cccs2)o1)NCC1CN(Cc2ccccc2)CCO1 (configuration not stated)	-3.7	-7.2	0.8	2.7	19.2*	1.9	-3.6	-6.0
CC(C)(C)N/N=C/c1cc(Cl)cc([N+](=O)[O-])c1O	14.3	11.4	3.3	22.1	-1.6	8.8	·	·
